In the library only some 5% were active in any assay of this set; here they are far more common.
SENP8 block-1: blocks human SENP8 cleavage of Nedd8 substrate | Q96LD8 | recombinant SENP8, Nedd8 substrate fluorescence | inhibition, % at 20 µM | actives 0.64% (n = 360,000); in the data active = inhibition mostly above about 40%, no sharp cut-off; inactive = mostly below about 27%
Target sequence (Q96LD8 whole entry, looked up): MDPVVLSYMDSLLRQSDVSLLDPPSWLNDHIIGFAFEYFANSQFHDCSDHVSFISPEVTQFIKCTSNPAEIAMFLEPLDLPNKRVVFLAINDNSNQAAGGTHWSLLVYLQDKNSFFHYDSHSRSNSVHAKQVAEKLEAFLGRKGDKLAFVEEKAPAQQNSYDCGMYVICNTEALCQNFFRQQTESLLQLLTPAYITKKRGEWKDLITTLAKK
SENP8 block-2: inhibitors of human SENP8 protease; inhibition, % at 10 µM; actives 1.2% (n = 330,000); AID 2540; purified SENP8, Z-RLRGG-aminoluciferin cleavage, luminescence; in the data active = inhibition above about 50%
EBI2 block: EBI2 (human) antagonism. P32249. EBI2 beta-arrestin recruitment, luminescence, 7a,25-OHC stimulated. inhibition, % at 5 µM. actives 0.81% (n = 360,000). AID 651636; in the data active = inhibition above about 38%;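 note: enzyme fragment complementation signal reports receptor beta-arrestin coupling in cells; 0% = agonist plus DMSO wells and 100% = wells without agonist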
Target sequence (P32249 whole entry, looked up, the tested form may be a part): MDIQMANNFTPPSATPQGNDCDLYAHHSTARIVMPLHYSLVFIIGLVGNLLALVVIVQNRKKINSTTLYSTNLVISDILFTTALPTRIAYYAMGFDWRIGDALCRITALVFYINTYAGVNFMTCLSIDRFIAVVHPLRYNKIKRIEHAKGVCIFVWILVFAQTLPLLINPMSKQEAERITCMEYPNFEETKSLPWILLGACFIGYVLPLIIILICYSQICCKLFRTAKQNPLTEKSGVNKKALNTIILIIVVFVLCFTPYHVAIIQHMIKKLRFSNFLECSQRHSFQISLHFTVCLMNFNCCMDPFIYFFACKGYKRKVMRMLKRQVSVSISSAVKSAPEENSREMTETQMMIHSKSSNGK
SENP7 inh: blocks the human protease SENP7; recombinant SENP7, Z-RLRGG-aminoluciferin luminescence, 40 min; inhibition, % at 5 µM; actives 1.5% (n = 330,000);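 active = inhibition above about 50% at the single test dose, limit read from the data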;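 note: plate controls were DMSO with enzyme for no effect and no enzyme buffer wells for full effect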
SENP6 inh: inhibitors of human SENP6 protease. Q9GZR1. Recombinant SENP6 catalytic domain, aminoluciferin luminescence. inhibition, % at 10 µM. actives 1.8% (n = 330,000). AID 2599;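 active = inhibition above about 50% at the single tested dose, limit read from the data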;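 note: plate controls were DMSO wells with enzyme for no effect and DMSO wells lacking enzyme for full effect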
AHR act: human AHR activation; P35869; AHR-responsive luciferase reporter cells, luminescence; activation, % at 5 µM; actives 2.5% (n = 320,000); AID 2796; in the data active = activation above about 47%;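 note: 0% = vehicle wells and 100% = reference agonist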
* hit, by the source's call; . = not tested or not shown.

SMILES | SENP8 block-1 | SENP8 block-2 | EBI2 block | SENP7 inh | SENP6 inh | AHR act
O=C(c1cccc(F)c1)N1CCN(c2cccc(Cl)c2)CC1 | 16 | 5 | 5 | 13 | 0 | -6
COc1cc(NC(=O)C(C)(C)C)c(C(=O)OCC(=O)Nc2cc(C)on2)cc1OC | -10 | . | -4 | . | . | .
O=C1C(SCCO)=C(SCCO)C(=O)c2ccccc21 | -73 | 89* | 20 | 56* | 89* | 58*
COc1ccc(CCN2CC(C(=O)NCc3nc4ccccc4n3C)CCC2=O)cc1 (stereo unspecified) | -12 | -1 | -1 | -6 | -2 | 4
O=C1/C(=C/c2ccco2)SC(=S)N1CC1CCCO1 (stereo unspecified) | 42* | 3 | 5 | 10 | -26 | -3
COc1ccccc1C(=O)N/C(N)=N/c1nc2ccccc2o1 | 4 | -11 | 27 | 1 | -6 | 69*
O=C(c1ccco1)N1CCN(C(=O)c2cccn3c(=O)c4c5c(sc4nc23)CCCC5)CC1 | -391 | . | -14 | . | . | .
COc1ccccc1N1CCN(C(=O)c2ccc3[nH]c4c(c3c2)CC(C)CC4)CC1 (stereo unspecified) | 3 | 0 | 26 | -1 | 1 | 34
Cc1ccc(NC(=O)CSc2nnc(NC(=O)c3ccco3)s2)cc1 | -24 | 0 | -2 | 11 | 14 | 3
O=C(NCc1ccc2c(c1)OCO2)C1CC(c2ccccc2O)=NO1 (stereo unspecified) | 11 | -2 | -9 | 2 | -7 | 0
COc1ccc(Nc2ncnc3sccc23)cc1OC | -26 | -16 | -2 | -4 | 3 | 64*
S=C1NCN(C2CCCCC2)CN1c1ccccc1 | 4 | -2 | -3 | -4 | -4 | -2
Cc1nccc(-c2cccc(NC(=O)Nc3ccc(Cl)cc3)c2)n1 | -11 | -3 | 8 | -1 | -4 | 9
COc1cccc(/C(C)=N/NC(=O)c2ccc(N(C)C)cc2)c1 | -67 | 55* | -1 | 45 | 69* | 7
Cn1ncc2c(Nc3ccc(Cl)c(Cl)c3)ncnc21 | -67 | -15 | -6 | -4 | -8 | 5
Oc1[nH]c2ccccc2c1N=Nc1ccccc1Cl | 22 | . | 9 | . | . | .
CN(C(=O)c1ccc(NC(=O)C2CCCN(C(=O)OC(C)(C)C)C2)cc1)C1CCCC1 (stereo unspecified) | 10 | 11 | -11 | -1 | 11 | -2
Cc1cc(C)n(-c2nc(NCCO)c3c4c(sc3n2)CCCC4)n1 | 19 | 1 | -12 | -7 | -11 | 47*
CCOC(=O)c1c2c(n(C)c1COC)C(=O)C(=O)c1ccc(Br)cc1-2 | . | 97* | . | 95* | 96* | -3
O=C(/C=C/c1ccc(O)cc1)c1ccc(O)cc1O | 1 | 14 | 25 | -14 | 29 | 66*
CC1=C(C(=O)OC(C)C)C(c2cccs2)C(C(=O)OC(C)C)=C(C)N1 | -145 | -4 | 8 | 4 | -9 | 3
COc1cccc(CNc2ccccn2)c1O | 20 | 4 | -5 | 3 | 10 | 0
O=C1Nc2c(ccc(Cl)c2Cl)C(=O)C1(F)c1ccccc1 (stereo unspecified) | 5 | 2 | -9 | 4 | 1 | 92*
NS(=O)(=O)c1ccc(NNC(=O)c2ccccc2C(=O)O)cc1 | 20 | 4 | 17 | -6 | -36 | 48*
CC(O)C(=O)N/N=C/c1cccc2ccccc12 (stereo unspecified) | -2 | . | 8 | . | . | .
SMILES | SENP8 block-1 | SENP8 block-2 | EBI2 block | SENP7 inh | SENP6 inh | AHR act
CNC(=O)c1cn2c3c(ccc(Cl)c3c1=O)OC(C)C2 (stereo unspecified) | -319 | . | 6 | . | . | .
O=C(NCC(c1ccco1)N1CCOCC1)c1c(F)cccc1F (stereo unspecified) | 9 | 9 | 1 | 3 | -16 | 0
COc1cc(NC(=O)c2cccc(F)c2)cc(OC)c1OC | 17 | -2 | 1 | -4 | -7 | 63*
CCc1nnc(NC(=O)c2cc(-c3ccccn3)nc3ccc(Br)cc23)s1 | -2 | 0 | 1 | 12 | -6 | 49*
NNC(=O)c1ccc(COc2ccc3c(c2)CCC3)cc1 | 1 | -13 | -1 | -3 | -1 | 31
Cc1ccc(NC(=O)c2oc3ccccc3c2NC(=O)C2CCCO2)cc1C (stereo unspecified) | -31 | -7 | -15 | -11 | -3 | 74*
CCOc1cc(N2CCOCC2)c(OCC)cc1NC(=O)CSc1cccc[n+]1[O-] | 47* | -12 | -6 | -12 | -7 | 4
O=C(Nc1ccccc1)Nc1sccc1-c1nc2ccccc2s1 | -173 | 3 | 2 | 3 | 4 | 72*
Cc1ccc2nc(Nc3nc(C)cc(-c4ccccc4)n3)[nH]c(=O)c2c1 | 27 | 3 | 20 | 7 | -11 | 12
Oc1[nH]c2ccccc2c1N=Nc1ccc(C(F)(F)F)cn1 | 37 | -5 | -6 | 43 | 15 | 55*
CCOc1ccc(S(=O)(=O)N(CC)CC)cc1N | 4 | -5 | -4 | 1 | -13 | 2
Cc1ccc(C)c(S(=O)(=O)N/N=C/c2ccc(N(C)C)cc2)c1 | 3 | 10 | -1 | -1 | 9 | 4
O=C(O)C(S)C(S)C(=O)O (stereo unspecified) | 49* | . | 3 | . | . | -1
CSCCC(NC(=O)c1ccccc1Br)C(=O)N1CCCCCCC1 (stereo unspecified) | 7 | -10 | -10 | 0 | -7 | -1
O=C(COC(=O)c1ccccn1)NCCc1ccc(Cl)cc1 | -7 | 2 | -21 | -20 | 9 | 45
COC(=O)c1cc(S(=O)(=O)NCC2CCN(Cc3cccc(Cl)c3)CC2)c[nH]1 | 16 | -6 | -7 | 7 | -6 | 1
Cc1nc2ccccn2c1C(=O)/C=C/c1cccc([N+](=O)[O-])c1 | 13 | -3 | 42* | -5 | -17 | 60*
O=C(CCCOc1ccccc1)N1CCN(S(=O)(=O)c2ccc(Cl)cc2)CC1 | 21 | -2 | 35 | 0 | -9 | 4
CC1(O)c2ccccc2C(=O)N1CCc1ccccc1F (stereo unspecified) | 53* | -4 | 5 | 10 | 4 | 76*
COC(=O)c1ccc(OCC(O)CN2CCN(C(=O)c3ccco3)CC2)cc1 (stereo unspecified) | 18 | -1 | -3 | 2 | 6 | 0
NC(COCc1ccccc1)c1csc(Nc2ccc(S(N)(=O)=O)cc2)n1 (stereo unspecified) | -28 | . | -9 | . | . | .
Cc1ccc(N2Cc3ccccc3C2=S)cc1 | 1 | 44 | 3 | 59* | 54* | 4
C=CCOc1ccc(/C=N/Nc2ccccn2)cc1OC | -23 | -6 | 7 | 15 | -21 | 55*
FC(F)(Cl)c1nnc2ccc(Sc3ccccn3)nn12 | 9 | 7 | -4 | 7 | 17 | 3
COc1ccc(Br)cc1/C=C/C(=O)Nc1ccc2ccccc2c1 | 4 | -12 | 9 | -4 | -18 | 50*
COc1cccc(/C=C2\SC(=S)N(CCCC(=O)N3CCCC3)C2=O)c1 | 12 | 48 | 1 | 65* | 78* | -1
N#CC1C=Cc2c(ccc3ccccc23)N1C(=O)c1ccccc1 (stereo unspecified) | -79 | . | -3 | . | . | .

Screening results: PubChem BioAssay, several laboratories
